According to PubChem BioAssay AID504832 (National Center for Advancing Translational Sciences (NCATS), 2011):
Among all 310,000 compounds or so, about 18,000 (5.8%) were called active. About 22% were inconclusive and are not listed. The sample as a whole holds a higher share of actives than the screen did. Values without a mark were called inactive. The call rests on the fitted dose curve; in most records, active means well fitted inhibition curve with a large enough effect; inconclusive means small, poorly fitted or top-dose-only effect, or another doubt; inactive means no such curve, though single readings can be large or run the other way.

Assay: Primary qHTS for delayed death inhibitors of the malarial parasite plastid, 48 hour incubation
Conditions: P. falciparum luciferase growth in erythrocytes; series mostly up to 28.7 µM; activity change, negative = inhibition: at the top concentration
Description: The goal of this screen is to discover new antimalarial compounds that act by inhibiting the development of the apicoplast in the malarial parasite Plasmodium falciparum. The biochemical processes that make this organelle essential for erythrocytic stage parasites are not well understood. However, antibiotics such as azithromycin and tetracycline, which target the apicoplast translational machinery, have a potent antimalarial effect.
We have developed a cell-based assay that measures parasite growth based on the expression of an integrated copy of a firefly luciferase reporter. To detect small molecules that cause this "delayed death" phenotype, erythrocytes infected with the luciferase-expressing parasites were incubated with compounds for either one or two generations, corresponding to 48 and 96 hours, respectively. Compounds that inhibit parasite growth in the second generation, but not the first, should be enriched in antimalarials that target the apicoplast. Growth inhibition is detected by a decrease in luciferase activity.
Assay Provider: David Fidock and Eric Ekland, Columbia University
Keywords: NIH Roadmap, MLPCN, MLI, MLSMR, qHTS, NCGC, qHTS, malaria, luciferase, viability
Four microliters of culture medium (RPMI 1640 with 0.5% w/v Albumax (GIBCO), 24 mM sodium bicarbonate and 10 ug/mL gentamycin) were dispensed by a Multi-drop Combi into white solid 1536-well plates (Grenier) and 23 nL compound was added by a pin tool. Four microliters of infected erythrocytes (2% hematocrit, 0.1% parasitemia final concentration) in culture medium were dispensed and the plates incubated for 48 hours at 37 C in 5% CO2. Two microliters of luciferase detection reagent was added and luminescence was detected by a ViewLux (PerkinElmer) reader.
On the % scale 0 is the no-effect control and ±100 the full control effect; potency means the concentration at half of the fitted maximal effect.

| SMILES | Potency | activity change, negative = inhibition |
| --- | --- | --- |
| Cc1nn(C)cc1S(=O)(=O)N1CCN(c2ccc(F)cc2)CC1 | – | 22.3% |
| CC(=O)c1ccc(N2Cc3ccccc3C2)cc1 | – | 140% |
| COc1ccc(N2C(=O)C(Cc3ccccc3)NC2=S)cc1 (centres undefined) | – | 16.6% |
| COc1ccc(OC)c(C(=O)NC(CC(N)=O)c2ccc(N3CCC(N4CCCCC4)CC3)c([N+](=O)[O-])c2)c1 (centres undefined) | – | 9.68% |
| COC(=O)c1sc(N2CCN(Cc3ccccc3)CC2)nc1N | – | -6.08% [at 0.00184 µM] |
| O=C(NCCCN1CCCCC1)C1CC(=O)N(CCc2ccccc2)C1 (centres undefined) | – | 28% |
| CCOc1ccccc1/C=N/Nc1nc2ccccc2o1 | – | -29.1% |
| CC1CCCN(S(=O)(=O)c2ccc(-c3ccc(=O)[nH]n3)o2)C1 (centres undefined) | – | -25.8% |
| CCCCn1c(N)c(N(CC(C)C)C(=O)CN(C)S(=O)(=O)c2ccc(F)cc2)c(=O)[nH]c1=O | – | -18.4% |
| CN1CCN(CCCNC(=O)c2ccc(/C=C3\Oc4ccccc4N(Cc4ccc(Cl)cc4)C3=O)cc2)CC1 | 1.65 µM (active) | – |
| Cn1c(C(=O)NCCCN2CCN(c3cccc(Cl)c3)CC2)cc2c(=O)n(C)c3ccccc3c21 | – | -10.9% |
| O=C(CSc1ncccn1)N1CCCC1 | – | 15.9% |
| CS(=O)(=O)Nc1ccccc1C(=O)OCC(=O)NC1CC1 | – | -14.3% |
| COc1ccc(C2Nc3ccccc3C(=O)N2c2ccc(Cl)cc2)cc1Cn1cc([N+](=O)[O-])cn1 (centres undefined) | – | 4.94% |
| COc1ccc(-c2nn(-c3ccccc3)cc2/C=N/Nc2ccccn2)cc1OC | 4.65 µM (active) | – |
| COc1ccc2cc(C(=O)C3CCCN(C(=O)c4sc(C)nc4C)C3)ccc2c1 (centres undefined) | – | -15.4% |
| CCCOc1ccc(C(=O)CCC(=O)OC(C)C(=O)Nc2ccc(NC(C)=O)cc2)cc1 (centres undefined) | – | 20.9% |
| COc1ccc(N2CCC(CNC(=S)Nc3c(C)cccc3C)C2)cc1 (centres undefined) | 11.7 µM (active) | – |
| CC(C)(C)C(=O)Nc1ccc(-c2cn3cccnc3n2)cc1 | – | 64.1% |
| C#CC(C)(C)NC(=O)c1cnc(-c2ccccc2)nc1-c1ccccc1 | – | -21% |
| Cn1c(SCC(=O)Nc2ccc(N3CCOCC3)cc2)nnc1C(F)(F)F | – | -10.4% |
| COC(=O)C1=CO[C@@H](O[C@@H]2O[C@H](CO)[C@@H](O)[C@H](O)[C@H]2O)C2C1C[C@H](O)[C@@H]2C (some centres undefined) | – | 30.8% |
| CCCc1cc(=O)oc2c(C)c(O)c(CN3CCCCC3)cc12 | 1.65 µM (active) | – |
| CCCOc1ccc(N/C=C/C(=O)C(C)(C)C)cc1 | – | -12.8% |
| CC1(C)CC(=O)C=C(c2ccc(Cl)c(C(F)(F)F)c2)C1 | 5.86 µM (active) | – |
| O=C(c1ccc(Cl)c(S(=O)(=O)N2CCCCC2)c1)N1CCCCCC1 | – | 11.7% |

| SMILES | Potency | activity change, negative = inhibition |
| --- | --- | --- |
| Cc1ccc(CC(=O)Nc2ccc(S(=O)(=O)N3CCOCC3)cc2)cc1C | 9.28 µM (active) | – |
| COc1ccc(C(=O)/C=C/c2ccc(OC3CSC3)cc2)cc1 | – | -13% |
| Cc1ccc(N(CC(=O)NC2CCCCC2)C(=O)CCCC(=O)Nc2ccccn2)c(C)c1 | – | -13% |
| CC[C@]1([C@H]2O[C@@H]([C@@H]3O[C@](O)(CO)[C@@H](C)C[C@H]3C)C[C@H]2C)CC[C@@H]([C@]2(C)CC[C@@]3(C[C@@H](O)[C@@H](C)[C@@H]([C@H](C)[C@H](OC)[C@H](C)C(=O)O)O3)O2)O1 | 0.0169 µM (active) | – |
| COc1ccc(CNC(=O)CN2C(=O)NC3(CCCc4sccc43)C2=O)cc1 (centres undefined) | – | -0.331% |
| Clc1ccc(-n2nnnc2-c2cnc(-c3ccccn3)nc2-c2cccs2)cc1 | 3.7 µM (active) | – |
| CCCCn1c(N)c(N(CCC(C)C)C(=O)CC2OC(=O)c3ccccc32)c(=O)[nH]c1=O (centres undefined) | 8.28 µM (active) | – |
| Cn1c(=O)c2ccccc2n(CC(=O)Nc2ccc3c(c2)OCCO3)c1=O | – | -17.8% |
| CSc1ccc(CNCCN2CCOCC2)cc1 | – | -1.58% |
| CSc1ccccc1NC(=O)COC(=O)CCCOc1ccc(C)cc1 | – | -20.5% |
| COc1ccc(CCNC(=O)C(=O)NCc2ccccc2C)cc1OC | – | -8.37% |
| CC1CCCCC1NC(=O)c1cc(=O)[nH]c2ccccc12 (centres undefined) | – | 34.6% |
| O=C(Nc1ccncc1)c1cc(-c2ccccn2)nc2ccc(Br)cc12 | – | 11.8% |
| COC(=O)c1ccc(Cc2ccccc2)o1 | – | 17.1% |
| CCN(CC)S(=O)(=O)c1ccc(N2CCOCC2)c(NC(=O)C(C)Oc2ccc(F)cc2)c1 (centres undefined) | 4.65 µM (active) | – |
| CCc1cccc(CC)c1NC(=O)COc1ccccc1C(=O)c1cc(C#N)c(=O)n(C2CCCCC2)c1 | 5.86 µM (active) | – |
| CCOc1ccc(OCC)c(NC(=O)CN(C)S(=O)(=O)c2cccc3nsnc23)c1 | 1.17 µM (active) | – |
| COc1ccc(N(CCC(=O)NCCc2ccccc2)S(=O)(=O)c2ccc(C)cc2C)cc1 | – | -3.86% |
| O=C(c1cn(-c2ccccc2)nc1-c1cccnc1)N1CCCCC1 | – | -29.5% |
| COc1ccc(OC)c(C2N(c3ccccn3)C(=O)C3CCCN32)c1 (centres undefined) | – | 9.65% |
| CCOc1ncccc1C(=O)OCC(=O)N1c2ccccc2CC1C (centres undefined) | – | 7.69% |
| COC(=O)c1cnc(Nc2cc(C)ccc2OC)c2ccccc12 | 10.4 µM (active) | – |
| C/C=N/N(c1ccccc1)c1ccccc1 | 10.4 µM (active) | – |
| O=C(c1nnc(-c2ccc(Cl)cc2)o1)C1CCCC1 | – | 53.1% |
| CN(C)c1ccc(N/C=C/C(=O)C(F)(F)F)cc1 | 9.28 µM (active) | – |
| O=C(CCc1ccccc1)NCc1cccnc1 | – | 1.54% |

| SMILES | Potency | activity change, negative = inhibition |
| --- | --- | --- |
| Cc1ccc(NC(=O)[C@H](Cc2ccccc2)NC(=O)C2CCNCC2)cc1 | – | 17.4% |
| COC(=O)c1ccc(OC(=O)c2cnccn2)cc1 | – | 10.3% |
| C/C(=N\OCC(=O)O)c1ccc(Cl)cc1 | – | 36.8% |
| CCc1nn(CC(=O)N2CCN(CC)CC2)c(=O)c2cccn12 | – | 34.5% |
| Cc1cc(C(C)(C)C)cc(S(=O)(=O)Nc2ccc(C(=O)O)cc2)c1C | – | -2.76% |
| CCCn1nc(NS(=O)(=O)c2ccccc2)c2cc3cc(C)ccc3nc21 | – | 8.29% |
| COc1ccc(C(=O)C2CCCN(Cc3ccc4nonc4c3)C2)c(C)c1 (centres undefined) | – | -14.3% |
| CN(c1cccc(NC(=O)Nc2ccc(Cl)cc2)c1)S(C)(=O)=O | – | 45.8% |
| O=C(Nc1ccc(NC(=O)c2ccccc2F)cc1)c1ccccc1F | inactive | – |
| O=C(O)c1ccc(S(=O)(=O)N2CCOCC2)o1 | – | 23.6% |
| CCN(CC)CCn1cnc2c1c(=O)[nH]c(=O)n2Cc1ccccc1 | – | 11.6% |
| Cc1cccc(OCC(=O)NCCNC(=O)c2cccnc2)c1 | – | 5.02% |
| CCN(CC)c1ccc([N+](=O)[O-])c2cccnc12 | – | 7.92% |
| COc1ccc(C(C)NC(=O)C23CC4CC(CC(C4)C2)C3)cc1 (centres undefined) | – | -3.72% |
| O=C(CCC1CCCC1)N=C1SC2CS(=O)(=O)CC2N1Cc1ccccc1 (centres undefined) | – | -0.261% |
| Cc1cc(OC(=O)c2ccc(OC(C)C)cc2)c([N+](=O)[O-])c(=O)[nH]1 | – | -10.1% |
| Nc1nc(SCC(=O)Nc2ccc(Cl)c([N+](=O)[O-])c2)n[nH]1 | – | -18.9% |
| COc1cccc(/C=N/Nc2ncc(C(F)(F)F)cc2Cl)c1O | 1.04 µM (active) | – |
| CCCCn1c(N)c(N(CCOC)C(=O)c2oc3ccc(OC)cc3c2C)c(=O)[nH]c1=O | – | -10.5% |
| CC(C)(C)c1ccc(S(=O)(=O)N2CCN(C(=O)c3ccc4c(c3)C(=O)N(Cc3ccncc3)C4=O)CC2)cc1 | – | -2.86% |
| Cc1ccc(-c2cc(C(=O)Nc3nn[nH]n3)c3ccccc3n2)c(C)c1 | – | -32% |
| CN(C)S(=O)(=O)c1ccc(N2CCCC2)c(C(=O)Nc2cccc(F)c2)c1 | – | -17% |
| O=C(CCCCn1c(=O)[nH]c2ccccc2c1=O)NCc1ccc2c(c1)OCO2 | – | -14.5% |
| COc1cccc(-c2cc3nc4c(c(N5CCC6(CC5)OCCO6)n3n2)CCCC4)c1 | 2.94 µM (active) | – |
| Cc1cc(=O)n2nc(N3CCC(C(=O)Nc4c(F)c(F)c(F)c(F)c4F)CC3)sc2n1 | – | -2.44% |
| CN(C)S(=O)(=O)c1ccc(N2CCCC2)c(C(=O)Nc2ccc(Br)cc2F)c1 | 5.22 µM (active) | – |

| SMILES | Potency | activity change, negative = inhibition |
| --- | --- | --- |
| COc1ccc(C2=NO[C@@H]3C(=O)N(Cc4ccccc4)C(=O)[C@H]23)cc1OC | – | 14.1% |
| O=C(NCC(c1cccs1)N1CCOCC1)c1cc(Cl)ccc1[N+](=O)[O-] (centres undefined) | – | -1.55% |
| Oc1ccc(CN2CCN(c3ncccn3)CC2)cc1 | – | -6.17% |
| CCN(CC(=O)Nc1c(F)cccc1F)C(=O)CN1c2cccc3cccc(c23)S1(=O)=O | – | 12.2% |
| C=CCNc1scc(-c2ccccc2)[n+]1CC=C | 4.15 µM (active) | – |
| CC(C)c1ccc(O)c(CN2CCN(c3ccccc3)CC2)c1 | 3.29 µM (active) | – |
| CCOC(=O)c1[nH]ncc1CN1CCCC(C(=O)c2ccc(OC)cc2C)C1 (centres undefined) | – | 21.3% |
| OCC[C@H]1C[C@@H](O)[C@H](O)[C@@]2(OCCc3ccccc32)O1 | – | 10% |
| Cc1ccc(NC(=O)CSc2cccc3cccnc23)c(C)c1 | – | -28% |
| CCC(Oc1ccccc1C)C(=O)Nc1ccc(S(=O)(=O)Nc2cc(C)on2)cc1 (centres undefined) | – | 2.5% |
| O=C(NCCC1=CCCCC1)c1ccc(-n2cncn2)cc1 | – | 221% |
| COc1ccc(C2C(C(C)=O)=C(O)C(=O)N2Cc2cccnc2)cc1 (centres undefined) | – | 9.53% |
| COc1cc(C(=O)NNC(=O)CN2C(=O)NC3(CCCC3)C2=O)cc(OC)c1OC | – | -15% |
| COc1ccc(Cl)cc1C(=O)NCc1cn(C)nc1C | – | 16.2% |
| Cc1cc2c(=O)n(CC(=O)NCC(=O)Nc3ccc(C(C)C)cc3)cnc2s1 | – | 19.7% |
| O=C(Cc1c(Cl)cccc1Cl)NC1CC1 | – | 1.57% |
| Cn1cnnc1SCc1nnc(-c2ccccc2Br)o1 | – | 50.9% |
| O=C(CSc1n[nH]c(-c2cccs2)n1)N1CCCCC1 | – | 25.1% |
| CCOC(=O)c1ccc(NC(=S)N2CCN(c3ccccn3)CC2)cc1 | – | 15% |
| Cc1ccc(N(C(=O)c2sc(C)nc2C)C(C(=O)NC(C)(C)C)c2ccncc2)cc1 (centres undefined) | – | -12.3% |
| O=C(NCCCN1CCOCC1)c1ccc([N+](=O)[O-])cc1[N+](=O)[O-] | – | 8.63% |
| COc1cccc(N(Cc2nnc3n2CCCCC3)C(=O)Nc2ccccc2F)c1 | – | 6.97% |
| CC(=O)N1CCCc2cc(S(=O)(=O)N3CCCC(C(=O)N4CCN(c5cccc(Cl)c5)CC4)C3)ccc21 (centres undefined) | 4.15 µM (active) | – |
| CC(CN1CCOCC1)c1ccccc1 (centres undefined) | – | -5.89% |
| COc1ccc(S(=O)(=O)N2CCC(C(=O)N3CCc4ccccc4C3)CC2)cc1OC | – | -23.1% |
| Oc1ccc(N=Nc2nccs2)c(O)c1 | 9.28 µM (active) | – |
